The campaign covered roughly 48,000 compounds. About 13,000 (27%) showed an effect of 50% or more. This is one part of the list.
Test system: Wolbachia pipientis
Test: Anti-Wolbachia Cell-Based Screen
Format: functional
Parameters: scale not given: in the data most compounds retested in dose-response had high values
Conditions: 5 µM

Compound | Percent Effect
Cc1cc(C)n(CC(C)CNC(=O)CCc2ccco2)n1 (centres undefined) | 10.87%
CCN(C)S(=O)(=O)NCC1(c2ccccc2Br)CC1 | 2.269%
Fc1cccc(OC2CCN(CCn3cc4ccccc4n3)CC2)c1 | 89.5%
CCCn1ncc(-c2ccnc(NC3CCCc4ccccc43)n2)c1C (centres undefined) | -7.325%
O=C(NCCN1CCNCC1)c1c(O)c2ccccc2[nH]c1=O | 23.98%
CC(NCc1nnc2n1CCCC2)c1nc(C(C)(C)C)no1 (centres undefined) | 3.435%
Cc1ccc(C(C(=O)N(C)CCc2cn[nH]c2)N(C)C)cc1 (centres undefined) | 3.285%
Cc1c(C(=O)N2CCCC2c2cnn(C)c2)nnn1-c1ccccc1 (centres undefined) | -1.391%
O=C(c1ccc[nH]1)N1CCCn2c(nnc2Cn2cccn2)C1 | 88.61%
Cc1ccc(S(=O)(=O)NCCCN2CCC(O)CC2)c(F)c1 | 10.81%
CC(C)c1cc(NC(=O)CN2CCCC2Cn2cccn2)on1 (centres undefined) | -0.3726%
CCOCCC(=O)N1CCCCC1CCn1cccn1 (centres undefined) | -10.55%
COc1c(CNCc2cccnc2OC2CCCC2)c(C)nn1C | 10.48%
Cn1cccc1C(=O)N1CCO[C@@H]2CN(Cc3ccco3)C[C@@H]2C1 | 74.97%
CN1CC(=O)N(c2cnn(C)c2)CC12CCN(Cc1nccn1C)C2.O=C(O)C(F)(F)F.O=C(O)C(F)(F)F (centres undefined) | -9.756%
Cc1ccc(C)c(CSc2nnc([C@@H](N)C(C)C)o2)c1.Cl | 118.1%
CCc1cn[nH]c1C1CCCN(C(=O)c2cnc(NC(C)C)nc2)C1 (centres undefined) | -3.348%
COc1ccc(-c2nccnc2C2CCN(C(C)=O)CC2)cc1 | -14.84%
CN1CCCC(N(C)S(=O)(=O)c2cccc3ncccc23)C1 (centres undefined) | 142.2%
Cc1nccn1C1CCCN(C(=O)c2cccc(OCC(N)=O)c2)C1 (centres undefined) | 92.13%
CN(c1ncnc2ccccc12)C1CCCN(c2cccnn2)C1 (centres undefined) | 80.98%
Cc1nc(C(C)C)sc1C(=O)N(C)Cc1nc(-c2ccccn2)no1 | -7.076%
CCC1CN(C(=O)c2cccnc2O)CCC(=O)N1Cc1ccccc1 (centres undefined) | -1.189%

Compound | Percent Effect
CC(CNC(=O)N1CCN(c2cnccn2)CC1)Cc1cccs1 (centres undefined) | -7.53%
CCn1ccnc1CN1CCN(c2ncnc3ccsc23)CC1C (centres undefined) | 11.61%
c1cc(-c2cncc(C3CCNCC3)n2)n[nH]1 | 120.5%
CCC(C)CS(=O)(=O)NC(=O)C1CC1 (centres undefined) | -14.71%
CCN(CC1CCOC1)C(=O)NCc1ccc(-n2cncn2)nc1 (centres undefined) | 19.04%
Cc1nnc(NC(=O)NCc2ccoc2)s1 | 74.81%
Cc1cnn(C2(C(=O)O)CCN(c3ccncc3F)CC2)c1 | 13.66%
Cc1ccsc1-c1nccn1CCN1CCCOC1=O | 94.33%
COc1cccc(CCC2CCCN(C(C)=O)C2)c1 (centres undefined) | -117.1%
CN(C)C(=O)c1cccc(C[S+]([O-])CC(=O)NC2CCCC2)c1 (centres undefined) | 8.2%
Cc1nc(CN2CCCN(CC(=O)N(C)CCC#N)CC2)no1 | 3.648%
CC(Oc1cc(Cl)cc(Cl)c1)C(=O)NCCS(N)(=O)=O (centres undefined) | 112.6%
Cc1c(S(=O)(=O)N2CCCCC2c2nnc(-c3cccs3)o2)cnn1C (centres undefined) | 114.5%
COCCCOC1CN(C(=O)c2[nH]nc3c2CCCC3)C1 | -6.811%
Cn1ccnc1CN1CCN2C[C@H](Oc3ccccc3)C[C@H]2C1.O=C(O)C(F)(F)F.O=C(O)C(F)(F)F | -6.794%
CNC(=O)C1(c2cnccn2)CCCN1C(=O)c1ccn(C)n1 (centres undefined) | -6.037%
COCCN(CCOC)c1ncccc1Cl | 3.894%
CC(C)CC(C#N)NC(=O)c1ccc(Oc2cccnc2)cc1 (centres undefined) | 0.407%
CC(C)NC(=O)Nc1ccccc1CN1CCOCC1 | 8.436%
COc1ncc(-c2c(C#N)c(N)nc3c2CCc2[nH]ccc2-3)cn1 | -13.65%
O=C(c1cccnc1)N1Cc2[nH]nc(COCCO)c2C1 | -11.56%
CC(=O)N1CCC2(CC1)CNc1c(F)cccc12.Cl | 98.89%
O=C(C1COc2ccccc2O1)N1Cc2cnn(CCO)c2C1 (centres undefined) | -44.4%

Compound | Percent Effect
Cc1cc(C)n(CCCC(=O)N2CC[C@H]3NCCC[C@]3(CO)C2)n1 | -1.122%
COCCNC(=O)C(C)S(=O)(=O)c1ccc(OC)cc1 (centres undefined) | -5.557%
CCOC1CCN(C(=O)NCc2ccc(CN3CCOCC3)cc2)CC1 | -24.74%
Cc1cc(CNC(=O)c2cccs2)ccc1S(C)(=O)=O | -1.482%
CCN(CC)C1CCN(c2nccc(C3CCCC3)n2)C1 (centres undefined) | 2.281%
CC(C)OCCCNC(=O)CN1CCC(N2CCN(C)C2=O)CC1 | -1.952%
Cc1nc(C)n(CC2CCCCN2CC(=O)Nc2ccncc2)n1 (centres undefined) | -2.552%
Cc1cc2[nH]c(=O)c(=O)[nH]c2cc1S(=O)(=O)NC1CCCCC1 | 114.9%
CC(c1cccnc1)N(C)Cc1csc(-c2ccccn2)n1 (centres undefined) | 4.015%
COCCn1ccnc1-c1cc(CN2CCCCC2)cs1 | -8.994%
CC(C)CN1C[C@H]2CCN(c3ncccn3)CC[C@H]2S1(=O)=O.O=C(O)C(F)(F)F | -7.419%
CN(Cc1ccc(F)cc1)[C@@H]1CN(S(C)(=O)=O)C[C@H]1O | 89.96%
Cc1ccc(Oc2ncccc2CNC2CCCCC2)cn1 | -2.321%
CC(C)(CO)NC(=O)C1CCC(=O)N(Cc2ccc(Cl)cc2)C1 (centres undefined) | -2.281%
O=C(COCc1ccccc1)Nc1ccccn1 | -24.26%
CCc1noc(CNc2cc3c(cc2Cl)OCCCO3)n1 | -0.8134%
COc1ccccc1C1CCN(C(=O)CN2C(=O)OC(C)(C)C2=O)CC1 | 112.8%
Cc1nccnc1N1CCC(Cc2ccccc2Cl)(C(=O)O)CC1 | 4.229%
CCc1noc(C)c1C(=O)N1CCCN(Cc2cscn2)CC1 | 149%
CC(C)(O)CCc1cccc(C(=O)N[C@@H](CO)C(N)=O)c1 | 1.69%
CCc1cc(C(=O)N2CCCC2c2nc(O)cc(CC)n2)on1 (centres undefined) | 115.5%
O=C(NC1CCS(=O)(=O)C1)c1ccc(-c2ccc(F)cc2)s1 (centres undefined) | 1.727%
CN(C)c1cc(CNC(=O)c2ccc(O)nc2)ccn1 | 121.2%
